About 79,000 compounds went through this panel and 15% of them were active in at least one assay; those are over-represented in the sample as a whole. A number with no mark means an inactive call. Active and inactive are the calls of the source. No stated cut-off is given here; in the data, active means growth inhibition above about 70%; inactive means the rest.

The nature of test [1]: NCI Yeast Anticancer Drug Screen. Data for the rad50 strain (AID 155).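 Further: 0% = growth of vehicle-only cultures of the same strain.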 The following applies: S. cerevisiae rad50 strain growth inhibition; at 50.0 µM; hits give high values. Summed up: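 Readout: growth inhibition relative to vehicle-treated cultures. Compound exposure was carried out in a genetically defined yeast strain deficient in DNA damage repair.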
The nature of test [2]: NCI Yeast Anticancer Drug Screen. Data for the mec2-1 strain (AID 157). As to conditions: S. cerevisiae mec2-1 strain, at 50.0 µM, hits give high values. In short, it runs like this:
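Mutant yeast (mec2-1) grown with compound; growth inhibition relative to vehicle control reported.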

The nature of test [3]: NCI Yeast Anticancer Drug Screen. Data for the sgs1 mgt1 strain (AID 161).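 Further: 0% = growth of cultures given vehicle only.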 As to conditions: S. cerevisiae sgs1 mgt1 strain, at 50.0 µM, hits give high values. Summed up:
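Growth of a repair-deficient yeast mutant was monitored after compound treatment and expressed as inhibition relative to vehicle-treated cultures.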

Test [4] is described as follows: NCI Yeast Anticancer Drug Screen. Data for the cln2 rad14 strain (AID 165).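 Further: 0% = growth equal to vehicle treated cultures.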 The following applies: S. cerevisiae cln2 rad14 strain, at 50.0 µM, hits give high values. In short, it runs like this:
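Readout is yeast growth inhibition versus vehicle-treated controls, using a strain with cln2 and rad14 alterations exposed to compound.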

Test [5] is described as follows: NCI Yeast Anticancer Drug Screen. Data for the bub3 strain (AID 167). The following applies: S. cerevisiae bub3 mutant strain, at 50.0 µM, hits give high values. In short, it runs like this:
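Readout: yeast growth inhibition, expressed relative to vehicle-only wells. The test organism is a mutant strain from a panel with lesions in DNA repair or checkpoint genes.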

Test [6] in a line: NCI Yeast Anticancer Drug Screen. Data for the mlh1 rad18 strain (AID 175). The following applies: S. cerevisiae mlh1 rad18 strain growth inhibition; at 50.0 µM; hits give high values. In short, it runs like this: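 Genetically defined yeast (DNA repair-deficient) exposed to compounds; growth inhibition determined relative to vehicle.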

On to `Nc1cc(=O)n(Cc2ccco2)c(=S)[nH]1`, for which the growth inhibition in test [1] was 19.8%; in test [2] it was -16.6%; in test [3], 9.35%; in test [4] it was 2.75%; in test [5], -7.95%; in test [6] it was -8%.

Take `O=C1NCCCCC1CC/C=C/c1ccccc1` (stereo unspecified): the growth inhibition was -13.7% in test [1]; -23.2% in test [2]; -3.7% in test [3]; -9.6% in test [4]; 32.5% in test [5]; -5.85% in test [6].

Turning to `CSC1(SC)CCCCCCCCCCC1`, the growth inhibition in test [1] was -19.8%; in test [2] it was -17.2%; in test [3], -17.9%; in test [4] it was -15.9%; in test [5], -34.9%; in test [6], -29.4%.

Consider `CCCCc1c2c(nc3c1CCCC3=O)CCCC2`, for which the growth inhibition was 8.7% in test [1]; 8.45% in test [2]; 27.4% in test [3]; 15.8% in test [4]; 37.9% in test [5]; -0.8% in test [6].

As for `O=C1Cc2ccccc2C(=O)N1`, the growth inhibition in test [1] was 23%; in test [2], 22.3%; in test [3] it was 27.3%; in test [4], 7.4%; in test [5], 4.8%; in test [6] it was 16.4%.

Take `COc1ccc(COC=O)cc1`: the growth inhibition in test [1] is 21.8%; in test [2], -5.1%; in test [3], -0.8%; in test [4] it was 1.55%; in test [5] it was 11.3%; in test [6], 24.4%.

Regarding `COC(=O)CCC(=O)NCC(=O)OCc1ccccc1`, the growth inhibition in test [1] is 0.55%; in test [2], -1.85%; in test [3], -13.9%; in test [4] it was 3.05%; in test [5], -11.8%; in test [6], 19.2%.

On to `N/C=N/OCc1ccccc1`, for which the growth inhibition in test [1] was 10%; in test [2], 5.05%; in test [3] it was 9%; in test [4] it was 4.7%; in test [5], -3.75%; in test [6], 5.75%.

Take `CC(C)N(CSc1ccc([N+](=O)[O-])cc1)CSc1ccc([N+](=O)[O-])cc1`: the growth inhibition in test [1] was 12.3%; in test [2] it was 5.75%; in test [3], 4.1%; in test [4] it was -4.1%; in test [5], -4.7%; in test [6], -1%.

As for `CCOC(=O)N1CCN(C(=O)OCC)C(C)C1` (stereo unspecified), the growth inhibition is 4.45% in test [1]; -0.7% in test [2]; -8.8% in test [3]; -20.1% in test [4]; 6.35% in test [5]; -8.6% in test [6].

Turning to `O=C(NC(=O)c1c(F)cccc1F)Nc1ccc(C(O)(C(F)(F)F)C(F)(F)F)cc1`, the growth inhibition in test [1] is -33.2%; in test [2], 14.5%; in test [3] it was 10.2%; in test [4], 24.1%; in test [5], 6%; in test [6], 3.55%.

For the compound `O=C(/C=C/c1ccc([N+](=O)[O-])cc1)NN=C(c1ccccc1)c1ccccc1`, the growth inhibition is -20.4% in test [1]; -16.4% in test [2]; -12.3% in test [3]; -7.1% in test [4]; -9.5% in test [5]; -0.15% in test [6].

Consider `Cc1ccnc(N=C(N)Nc2cc(C)ccn2)c1`, for which the growth inhibition in test [1] was 19.6%; in test [2] it was 26.4%; in test [3] it was 13.1%; in test [4], 11.2%; in test [5], 6.75%; in test [6] it was 8.85%.

Regarding `COC(=O)c1cc(C(=O)OC)c(C/C(=N/NC(N)=S)C(=O)Nc2ccc(Cl)c(Cl)c2)nc1C/C(=N/NC(N)=S)C(=O)Nc1ccc(Cl)c(Cl)c1`, the growth inhibition in test [1] is 28.4%; in test [2], 14.9%; in test [3] it was 7.1%; in test [4], 34.2%; in test [5], 32.7%; in test [6], 44%.

`Cn1nc2ccc3nccc(NCCNCCO)c3c2n1`: the growth inhibition is -3.65% in test [1]; -8.8% in test [2]; -4.65% in test [3]; 7.4% in test [4]; -4.8% in test [5]; -9.65% in test [6].

In the case of `O=C(c1ccc(Cl)cc1)C(c1ccccc1)N1CCCCC1` (stereo unspecified), the growth inhibition is 2.05% in test [1]; -8.15% in test [2]; -0.1% in test [3]; -45.8% in test [4]; -1.6% in test [5]; 6.85% in test [6].

For `O=C(c1ccc(Cl)cc1)c1cc([N+](=O)[O-])cc([N+](=O)[O-])c1`, the growth inhibition in test [1] is -0.35%; in test [2] it was 3%; in test [3], -2.45%; in test [4], -49.6%; in test [5], 22.8%; in test [6], -8.75%.

Turning to `CC1=NC(C(N)=O)C(=O)N1` (stereo unspecified), the growth inhibition was -35% in test [1]; -23.4% in test [2]; -15.3% in test [3]; -30.4% in test [4]; -8.8% in test [5]; -0.65% in test [6].

`Cc1ccc2nc3c(C)cc(=O)cc-3sc2c1`: the growth inhibition is 41.1% in test [1]; 34.6% in test [2]; 36.5% in test [3]; 44.9% in test [4]; 74.5% (active) in test [5]; 43.6% in test [6].

Turning to `CCCC1c2c(ccc3ccccc23)Oc2ccc3ccccc3c21`, the growth inhibition in test [1] was -36.1%; in test [2] it was 2.4%; in test [3], -19.6%; in test [4] it was -2%; in test [5], -13.7%; in test [6], -1.35%.

Turning to `O=C(OCCOCBr)c1ccccc1`, the growth inhibition is -9.75% in test [1]; -32.5% in test [2]; 19.9% in test [3]; 18% in test [4]; 31.1% in test [5]; -14.3% in test [6].
